High-throughput results from PubChem BioAssay.
Only a selection was taken, and hits are over-represented in it overall.
Dicer inh – blocks human Dicer maturation of pre-miR-21 | Q9UPY3 | cat-ELCCA pre-miR-21 Dicer processing, chemiluminescence; active compounds read high | z-score at 25 µM | 6% of 47,000 active; in the data active means z-score above about 3, passing the limit was not always enough;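 further: plate controls were vehicle for no effect and no enzyme for full effect; higher signal means more uncleaved substrate so more Dicer inhibition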
Target sequence (Q9UPY3 whole entry, looked up): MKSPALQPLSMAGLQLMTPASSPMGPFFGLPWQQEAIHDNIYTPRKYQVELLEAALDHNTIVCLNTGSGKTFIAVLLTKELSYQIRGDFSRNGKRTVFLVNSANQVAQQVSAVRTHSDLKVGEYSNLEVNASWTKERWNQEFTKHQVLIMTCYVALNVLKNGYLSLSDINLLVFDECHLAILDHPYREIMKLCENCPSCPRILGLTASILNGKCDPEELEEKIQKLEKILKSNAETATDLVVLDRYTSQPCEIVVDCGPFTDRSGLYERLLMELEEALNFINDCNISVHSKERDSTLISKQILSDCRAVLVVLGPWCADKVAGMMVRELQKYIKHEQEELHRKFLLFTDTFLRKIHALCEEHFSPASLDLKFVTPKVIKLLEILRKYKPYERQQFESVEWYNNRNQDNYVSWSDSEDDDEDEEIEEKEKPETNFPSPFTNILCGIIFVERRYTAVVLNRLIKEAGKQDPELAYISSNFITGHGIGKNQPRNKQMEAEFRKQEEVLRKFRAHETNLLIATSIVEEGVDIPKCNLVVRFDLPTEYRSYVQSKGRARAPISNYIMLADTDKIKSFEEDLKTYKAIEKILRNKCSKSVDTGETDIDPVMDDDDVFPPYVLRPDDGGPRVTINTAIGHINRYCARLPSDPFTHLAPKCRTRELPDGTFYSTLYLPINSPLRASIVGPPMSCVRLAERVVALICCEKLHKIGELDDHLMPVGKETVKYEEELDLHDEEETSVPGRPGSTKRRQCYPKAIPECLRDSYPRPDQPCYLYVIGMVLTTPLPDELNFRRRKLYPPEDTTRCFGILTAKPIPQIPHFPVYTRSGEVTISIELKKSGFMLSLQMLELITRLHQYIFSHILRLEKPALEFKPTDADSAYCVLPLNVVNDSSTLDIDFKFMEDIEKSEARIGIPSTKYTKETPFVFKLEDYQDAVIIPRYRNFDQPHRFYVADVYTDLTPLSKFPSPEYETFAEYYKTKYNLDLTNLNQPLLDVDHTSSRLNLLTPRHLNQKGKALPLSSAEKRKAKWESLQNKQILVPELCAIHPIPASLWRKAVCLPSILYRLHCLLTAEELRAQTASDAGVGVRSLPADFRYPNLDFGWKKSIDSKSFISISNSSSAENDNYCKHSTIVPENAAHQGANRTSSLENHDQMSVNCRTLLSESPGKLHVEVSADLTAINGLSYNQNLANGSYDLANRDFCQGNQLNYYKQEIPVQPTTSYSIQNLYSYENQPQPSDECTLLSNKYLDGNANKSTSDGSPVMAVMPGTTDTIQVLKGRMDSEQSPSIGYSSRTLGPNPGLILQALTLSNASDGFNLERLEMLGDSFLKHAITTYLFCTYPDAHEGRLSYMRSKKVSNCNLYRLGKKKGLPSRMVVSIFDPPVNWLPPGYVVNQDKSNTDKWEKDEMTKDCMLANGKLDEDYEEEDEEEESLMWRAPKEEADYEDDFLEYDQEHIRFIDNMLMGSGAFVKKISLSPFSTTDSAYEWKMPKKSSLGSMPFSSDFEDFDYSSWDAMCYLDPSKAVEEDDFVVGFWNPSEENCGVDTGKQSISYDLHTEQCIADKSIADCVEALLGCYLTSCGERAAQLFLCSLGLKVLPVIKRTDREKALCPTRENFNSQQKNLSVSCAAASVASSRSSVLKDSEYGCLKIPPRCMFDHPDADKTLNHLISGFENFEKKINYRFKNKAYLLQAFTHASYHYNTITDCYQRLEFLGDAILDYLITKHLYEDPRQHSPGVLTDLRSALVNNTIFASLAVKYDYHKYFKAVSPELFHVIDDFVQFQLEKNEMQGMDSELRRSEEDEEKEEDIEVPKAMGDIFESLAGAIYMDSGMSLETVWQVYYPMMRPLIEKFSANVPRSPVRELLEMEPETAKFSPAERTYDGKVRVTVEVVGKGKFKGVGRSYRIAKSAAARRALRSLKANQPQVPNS
The depositor's hits bear a star.

SMILES	Dicer inh
NC(=S)N/N=C1\CCSc2ccc(F)cc21	-1.4
O=C1CC(c2cccs2)CC2=C1C(c1cccc(Cl)c1)n1c(nc3ccccc31)N2 (centres undefined)	0.88
Clc1ccccc1CN1CCN(Cc2c[nH]c3ccccc23)CC1	4.5*
Cc1cc2c(NC(=O)CSCC(=O)O)cccc2nn1	-1.4
COc1ccc2nc(/N=C/c3ccccc3[N+](=O)[O-])sc2c1	0.84
C/C(Cc1ccccc1)=N\NC(=O)c1ccncc1	-0.68
CCOc1ccc(-c2nc(-c3ccc(OC)cc3)no2)cc1OCC	1.6
Cc1cc(=O)[nH]n(-c2ccccc2)c1=O	2
O=C1c2c(O)ccc(O)c2C(=O)c2c(NCCNCCO)ccc(NCCNCCO)c21	21*
Cc1c(NS(=O)(=O)c2ccccc2)cc(Cl)c(O)c1C	2.1
O=C(O)CCC(C(=O)O)N1C(=O)c2ccccc2C1=O (centres undefined)	3.2*
Cc1ccc(-n2c(-c3ccc(Cl)cc3)cn3c4c(=O)n(C)c(=O)n(C)c4nc23)cc1N	-2.2
CS(=O)(=O)c1ccc2nc(NC(=O)Oc3ccccc3)sc2c1	2.5
O=c1nc(Nc2ccccc2)c2ccccc2[nH]1	1.6
Fc1ccc(N=C/C=C/C=C/Nc2ccc(F)cc2)cc1	3.1*
CCCCC1(O)C(=O)c2ccccc2N(c2ccccc2)C1=O (centres undefined)	1.6
CCCOC(=O)CSc1nc(C)cc(C)c1C#N	1
CCOC(=O)c1[nH]c2ccc(F)cc2c1NC(C)=O	2.4
COC(=O)C1=C(C)NC2=C(C(=O)CCC2)C1c1ccc(C(F)(F)F)cc1Cl (centres undefined)	0.12
COc1ccc(/C=C2N=C(/C=C/c3ccccc3)OC/2=O)cc1	4.4*
COc1ccc(-c2c(-c3ccc(OC)c(OC)c3)c(C)n(C)c2C)cc1OC	-0.69
Cc1cc(C)c2oc(-c3cc(N)ccc3Cl)nc2c1	2.3
Cn1c(=O)c2c(ncn2CC(=O)N2CCCC2)n(C)c1=O	-0.45
CC12CC3CC(Br)(C1)CC(C(=O)O)(C3)C2 (centres undefined)	0.64
Cc1cc(NS(=O)(=O)c2ccc(NS(=O)(=O)c3cc(C)c(Cl)cc3Cl)cc2)no1	-0.3
SMILES	Dicer inh
O=C(CCc1ccccc1)N1CCC(c2ccccc2)C1 (centres undefined)	-1.4
Clc1ccc(/C=N/Nc2ncnc3sccc23)cc1	1.2
CCOC(=O)C(=CNc1cccc(Cl)c1Cl)C(=O)OCC	-1.7
COc1ccccc1C1CC(=O)Nc2cc3c(cc21)OCO3 (centres undefined)	-0.42
Clc1ccc(-c2nc(-c3ccncc3)no2)cc1	1.7
O=C(O)CCS(=O)c1ccccc1C(=O)O (centres undefined)	0.19
CC(=O)OCCOCn1cc(F)c(=O)[nH]c1=O	-1
O=C(CN1C2=NCCCN2c2ccccc21)c1ccc2c(c1)OCO2	0.97
COCCNC(=O)c1cnn2c1NC(c1ccc(Br)cc1)CC2C(F)(F)F (centres undefined)	4.3*
COC(=O)c1cccc(C(=O)OC)n1	-0.58
CCOC(=O)N1CCN(CC(O)COCc2ccc3c(c2)OCO3)CC1 (centres undefined)	3.2*
CS(=N)c1ccsc1 (centres undefined)	0.76
O=C1CC(Nc2ccc(N3CCCCC3)cc2)C(=O)N1c1ccccc1F (centres undefined)	3.3*
COc1ccc(-c2nc(=S)c3c(n2CCO)CCCC3)cc1	-0.74
CCC(C)NC(=O)c1cc2n(n1)C(C(F)(F)F)CC(c1ccc3c(c1)OCO3)N2 (centres undefined)	2.5
COc1ccccc1NC(=O)CSc1cc(C(F)(F)F)cc(C(F)(F)F)c1	23
CCCNC(=O)O/N=C(\N)c1c(-c2c(Cl)cccc2Cl)noc1C	4.5*
O=C1CC(c2ccco2)CC2=C1C(c1ccccc1)n1c(nc3ccccc31)N2 (centres undefined)	-1.7
O=C(Cc1ccccc1)c1ccc(Cl)cc1	-0.54
COc1ccc(C2c3c(oc4cc(C)c(C)cc4c3=O)C(=O)N2c2ccc(C)cn2)cc1OC (centres undefined)	0.71
CCSCCOC(=O)C1=C(C)NC2=C(C(=O)CC(c3ccc(OC)cc3)C2)C1c1ccc(F)cc1 (centres undefined)	1.7
CC(C)Cc1ccc(C(C)C(=O)O/N=C(\N)c2ccc(C(F)(F)F)cc2)cc1 (centres undefined)	3.2*
COc1ccc(C2CC(=O)C3=C(C2)Nc2ccccc2NC3c2coc3ccccc3c2=O)cc1 (centres undefined)	1.8
O=C(Nc1ccc(Cl)cc1)SCc1c(Cl)cccc1Cl	-2.9
O=C(NCc1ccc(S(=O)(=O)Nc2ccc3c(c2)OCCO3)s1)c1ccc(Cl)cc1	0.24
SMILES	Dicer inh
CCC(CO)NS(=O)(=O)c1cc(-c2nnc3c4ccccc4c(C)nn23)ccc1OC (centres undefined)	2.8
CS(=O)(=O)c1sc(C#N)c2c1C(=O)CC(c1ccccc1)C2 (centres undefined)	5.7*
O=[N+]([O-])/C=C/c1c(-c2ccc3ccccc3c2)[nH]c2ccccc12	1.1
FC(F)(F)c1cc(Cl)c(N/N=C2/CCCc3ccccc32)c(Cl)c1	-0.77
Cc1ccc(C(=O)CSc2ccc(C(F)(F)F)cn2)cc1	-0.86
Cc1ccc(C)n1-c1cc([N+](=O)[O-])ccc1-n1ccnc1	0.09
Cc1c(Cc2ccc(Cl)cc2)c(NCCCn2ccnc2)n2c(nc3ccccc32)c1C#N	4.4*
Cc1ccc(S(=O)(=O)N(C(=O)c2cccnc2)c2ccc3oc(=O)sc3c2)cc1	5*
CCOC(=O)c1c[nH]c2cc(OC)ccc2c1=O	0.11
COc1ccc(C2NC(=O)N(C)C(C)=C2C(=O)Nc2ccccc2)cc1 (centres undefined)	3.6
CCOC(=O)CN(C(=O)COc1nc(-c2ccccc2)cc(C)c1C#N)c1ccc(C)cc1	-3.2
COc1ccc2ccnc(C3C(=O)c4ccccc4C3=O)c2c1	-0.32
FC(F)(F)c1cccc(N=Cc2c(-c3ccccc3)nc3n2CCS3)c1	2.7
Cc1cccc(OCC(O)Cn2cnc3ccccc32)c1 (centres undefined)	3.7*
COc1cc(C2c3c(oc4ccccc4c3=O)C(=O)N2c2ccccn2)ccc1OCc1ccccc1 (centres undefined)	-0.4
COC(=O)CSC1=C(C#N)C(=O)NC(c2ccco2)S1 (centres undefined)	-1.3
O=C(Nc1ccc(Cl)cc1)N1CCOC1c1cccs1 (centres undefined)	4.2*
CN(C)C(=S)NCCCN1CCOCC1	0.63
Cc1ccc(-c2nc3cc(Cl)ccc3o2)cc1N	7.3
Nc1nccc(-c2cccc(Cl)c2F)n1	0.66
COc1c(Cl)cccc1-c1cn2ccccc2n1	-1.6
COc1ccc(-c2nc(SCc3ccccc3)nc(SC)c2C#N)cc1	-0.17
CCOC(=O)C(=CNc1ccc(F)c(C#N)c1)C(=O)OCC	3.4*
FC(F)(F)c1cc(-c2ccc(Br)cc2)nc2ncnn12	-0.18
CCCN1C(=O)C(O)(CC(=O)c2cccc(-n3cccc3)c2)c2ccccc21 (centres undefined)	-0.42
Cc1cnc(NC(=O)c2c(F)cccc2Cl)c(Br)c1	2.5
O=C(O)CNC(=O)c1cccnc1Oc1ccccc1	0.58
C/C(=C\C(=O)NCc1ccccc1)C(=O)O	-0.49
O=C1C(=O)N(c2nc3ccccc3s2)C(c2cccnc2)/C1=C(/O)c1ccc(Cl)cc1 (centres undefined)	-0.26
C=CCn1c(NCc2ccccc2O)nc2ccccc21	0.92
